According to ChEMBL document CHEMBL3988442, “University of Dundee, Small-Polar-MMV Screening Library” (2021):
For some assays here: Entries with a potency or affinity are not part of this list.

What was measured:
Set-up in all cases: scale not given: direction of the effect not stated beside the values
[1] = molecular target: Protein translocase subunit SecA (Escherichia coli (strain K12)) (UniProt P10408); experiment: Assay to Identify E. coli SecA ATPase Inhibitors; type: functional; conditions: 30 µM
Chain of Protein translocase subunit SecA (Escherichia coli (strain K12)) (P10408 whole entry): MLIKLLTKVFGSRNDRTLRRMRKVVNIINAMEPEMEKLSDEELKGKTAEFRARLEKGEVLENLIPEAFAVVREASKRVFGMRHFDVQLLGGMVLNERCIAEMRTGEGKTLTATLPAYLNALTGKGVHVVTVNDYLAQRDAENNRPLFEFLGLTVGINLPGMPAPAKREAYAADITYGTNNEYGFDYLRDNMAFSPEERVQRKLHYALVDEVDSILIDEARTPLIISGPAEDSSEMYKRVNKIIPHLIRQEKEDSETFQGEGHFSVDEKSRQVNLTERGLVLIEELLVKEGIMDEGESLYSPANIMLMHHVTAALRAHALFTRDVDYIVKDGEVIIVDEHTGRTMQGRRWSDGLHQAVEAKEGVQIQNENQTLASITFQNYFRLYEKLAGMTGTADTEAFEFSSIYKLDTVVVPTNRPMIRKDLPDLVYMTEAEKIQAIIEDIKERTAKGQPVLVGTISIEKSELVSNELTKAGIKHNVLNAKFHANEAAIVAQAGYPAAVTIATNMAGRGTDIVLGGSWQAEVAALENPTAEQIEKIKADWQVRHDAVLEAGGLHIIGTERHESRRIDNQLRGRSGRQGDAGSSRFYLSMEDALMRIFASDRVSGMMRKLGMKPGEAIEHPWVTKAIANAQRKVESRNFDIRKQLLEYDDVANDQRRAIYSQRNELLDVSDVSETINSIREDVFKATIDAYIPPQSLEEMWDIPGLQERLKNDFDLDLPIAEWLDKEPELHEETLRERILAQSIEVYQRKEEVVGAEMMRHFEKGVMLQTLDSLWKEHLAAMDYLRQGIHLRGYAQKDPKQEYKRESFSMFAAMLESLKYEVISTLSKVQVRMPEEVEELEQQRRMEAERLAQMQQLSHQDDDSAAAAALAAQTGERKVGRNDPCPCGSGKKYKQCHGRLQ

[2] = molecular target: T1, Ubiquitin-activating enzyme e1, putative (Leishmania donovani (strain BPK282A1)) (UniProt E9BSI1); experiment: Leishmania donovani Ubiquitin Activating Enzyme (LdE1); type: functional; conditions: 30 µM
T1 sequence (whole entry): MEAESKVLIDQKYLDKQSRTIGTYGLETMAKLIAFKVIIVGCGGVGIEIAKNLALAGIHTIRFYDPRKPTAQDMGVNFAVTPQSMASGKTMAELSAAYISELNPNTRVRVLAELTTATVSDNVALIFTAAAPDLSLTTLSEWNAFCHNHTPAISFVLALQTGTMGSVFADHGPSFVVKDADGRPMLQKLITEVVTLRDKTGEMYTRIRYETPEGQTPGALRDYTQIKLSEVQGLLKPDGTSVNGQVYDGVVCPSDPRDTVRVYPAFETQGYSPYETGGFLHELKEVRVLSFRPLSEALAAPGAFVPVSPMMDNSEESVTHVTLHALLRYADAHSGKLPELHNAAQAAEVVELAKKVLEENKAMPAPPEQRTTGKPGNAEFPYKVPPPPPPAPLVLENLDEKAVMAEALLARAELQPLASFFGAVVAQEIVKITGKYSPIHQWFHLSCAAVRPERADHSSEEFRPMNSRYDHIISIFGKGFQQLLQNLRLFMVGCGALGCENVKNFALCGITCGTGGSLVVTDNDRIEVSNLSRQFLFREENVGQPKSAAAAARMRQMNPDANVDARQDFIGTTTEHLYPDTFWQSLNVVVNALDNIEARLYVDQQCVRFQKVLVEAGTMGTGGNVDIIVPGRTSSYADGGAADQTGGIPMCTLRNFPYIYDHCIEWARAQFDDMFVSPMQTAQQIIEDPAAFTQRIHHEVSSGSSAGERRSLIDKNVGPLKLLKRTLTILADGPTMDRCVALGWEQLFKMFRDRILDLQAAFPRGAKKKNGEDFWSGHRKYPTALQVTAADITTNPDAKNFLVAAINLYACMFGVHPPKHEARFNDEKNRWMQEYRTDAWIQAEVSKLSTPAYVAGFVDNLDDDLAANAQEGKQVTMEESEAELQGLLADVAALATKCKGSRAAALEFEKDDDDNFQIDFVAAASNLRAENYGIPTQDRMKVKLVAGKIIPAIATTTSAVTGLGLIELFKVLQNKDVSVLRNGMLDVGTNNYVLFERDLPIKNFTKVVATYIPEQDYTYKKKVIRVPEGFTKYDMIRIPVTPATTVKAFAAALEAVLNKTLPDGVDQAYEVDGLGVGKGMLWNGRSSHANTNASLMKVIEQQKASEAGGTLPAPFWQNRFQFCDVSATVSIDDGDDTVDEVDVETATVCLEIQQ

[3] = molecular target: AMP-activated protein kinase, AMPK (Homo sapiens) (UniProt P54646+O43741+P54619+Q9UGJ0+Q9Y478+Q13131+Q9UGI9); experiment: AMP-dependent Kinase enzyme assay. An in vitro enzyme assay that detects ADP turnover that is directly proportional to AMPK activity. This uses naive AMPK that is activated during the assay with MK-8722; type: functional; conditions: 30 µM
[4] = molecular target: Sialic acid-binding Ig-like lectin 9 (Homo sapiens) (UniProt Q9Y336); experiment: Hs-Siglec9 ALPHAscreen SOP 20170721; conditions: 10 µM
Chain of Sialic acid-binding Ig-like lectin 9 (Homo sapiens) (Q9Y336 whole entry): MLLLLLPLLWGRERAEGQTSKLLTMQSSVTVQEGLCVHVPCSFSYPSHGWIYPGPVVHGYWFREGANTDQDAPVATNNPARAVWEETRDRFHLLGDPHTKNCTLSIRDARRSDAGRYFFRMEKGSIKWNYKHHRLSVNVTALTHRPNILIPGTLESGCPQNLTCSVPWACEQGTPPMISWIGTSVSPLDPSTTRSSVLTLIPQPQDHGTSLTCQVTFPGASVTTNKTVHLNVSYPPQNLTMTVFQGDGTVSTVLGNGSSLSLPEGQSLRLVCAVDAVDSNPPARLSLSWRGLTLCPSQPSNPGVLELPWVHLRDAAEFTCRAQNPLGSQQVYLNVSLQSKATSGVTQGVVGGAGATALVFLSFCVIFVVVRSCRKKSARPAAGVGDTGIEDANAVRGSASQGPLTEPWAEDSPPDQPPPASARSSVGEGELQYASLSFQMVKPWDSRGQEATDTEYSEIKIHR

[5] = test system: Trypanosoma cruzi; experiment: Trypanosoma cruzi phosphomannomutase and mannose-1-phosphate guanylyltransferase assay; type: functional; conditions: 10 µM
[6] = molecular target: T2, Arginase-2, mitochondrial (Homo sapiens) (UniProt P78540); experiment: in vitro enzyme assay to detect the production of urea directly proportional to the activity of Arginase II; type: functional; conditions: 33.3 µM; further: in the data most compounds retested in dose-response had high values
T2 sequence (whole entry): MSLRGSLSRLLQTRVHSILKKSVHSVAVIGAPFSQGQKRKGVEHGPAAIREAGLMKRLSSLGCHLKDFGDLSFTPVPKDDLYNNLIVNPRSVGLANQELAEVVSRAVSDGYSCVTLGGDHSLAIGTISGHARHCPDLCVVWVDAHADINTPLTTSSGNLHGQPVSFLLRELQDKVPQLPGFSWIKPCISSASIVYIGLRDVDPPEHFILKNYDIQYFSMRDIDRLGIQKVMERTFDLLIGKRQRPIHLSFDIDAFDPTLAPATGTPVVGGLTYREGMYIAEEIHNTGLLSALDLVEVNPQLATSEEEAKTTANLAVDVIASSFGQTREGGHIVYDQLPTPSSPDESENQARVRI

[7] = molecular target: T3, Proteasome subunit beta (Trypanosoma cruzi) (UniProt O96673); experiment: Trypanosoma cruzi proteasome chymotrypsin-like activity (TcProtChymo) assay.; further: in the data most compounds retested in dose-response had high values; type: functional; conditions: 9.37 µM
T3 sequence (whole entry): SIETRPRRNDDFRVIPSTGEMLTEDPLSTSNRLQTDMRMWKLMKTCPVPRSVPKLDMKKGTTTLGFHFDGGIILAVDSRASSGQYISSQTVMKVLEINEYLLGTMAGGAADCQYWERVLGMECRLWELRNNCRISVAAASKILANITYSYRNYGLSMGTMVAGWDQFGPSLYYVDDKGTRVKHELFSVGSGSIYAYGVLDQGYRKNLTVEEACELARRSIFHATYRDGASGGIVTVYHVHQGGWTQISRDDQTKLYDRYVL

[8] = species on record: Homo sapiens; experiment: To identify inhibition of the IFN signalling (Jak-Stat) pathway via expression of an eGFP reporter gene under the control of an IFN-stimulated response element (ISRE) containing MxA promoter.; type: functional; conditions: 30 µM
[9] = molecular target: T4, Tyrosyl-tRNA synthetase, putative (Trypanosoma cruzi (strain CL Brener)) (UniProt Q4DSP6); experiment: Trypanosoma cruzi tyrosyl tRNA synthetase (TcYRS) _High Tyrosine SOP; type: functional; conditions: 30 µM; further: in the data most compounds retested in dose-response had high values
T4 sequence (whole entry): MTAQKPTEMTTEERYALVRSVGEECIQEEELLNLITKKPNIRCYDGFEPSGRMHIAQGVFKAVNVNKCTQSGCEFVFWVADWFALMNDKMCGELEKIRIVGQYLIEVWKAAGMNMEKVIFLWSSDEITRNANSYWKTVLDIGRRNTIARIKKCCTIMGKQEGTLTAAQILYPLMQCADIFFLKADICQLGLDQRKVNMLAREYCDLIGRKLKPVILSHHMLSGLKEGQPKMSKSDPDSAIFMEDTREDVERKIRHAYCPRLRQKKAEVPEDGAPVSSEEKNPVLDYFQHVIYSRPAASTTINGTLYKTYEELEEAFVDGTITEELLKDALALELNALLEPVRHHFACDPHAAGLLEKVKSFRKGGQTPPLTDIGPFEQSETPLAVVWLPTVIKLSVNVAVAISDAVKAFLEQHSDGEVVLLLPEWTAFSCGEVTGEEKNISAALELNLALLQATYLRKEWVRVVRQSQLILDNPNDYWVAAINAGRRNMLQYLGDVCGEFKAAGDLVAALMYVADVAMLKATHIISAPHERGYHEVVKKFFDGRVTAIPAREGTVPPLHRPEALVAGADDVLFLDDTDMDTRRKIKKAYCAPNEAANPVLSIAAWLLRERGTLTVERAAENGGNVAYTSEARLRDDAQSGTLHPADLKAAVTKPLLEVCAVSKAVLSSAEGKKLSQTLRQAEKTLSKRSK

[10] = molecular target: T4, Tyrosyl-tRNA synthetase, putative (Trypanosoma cruzi (strain CL Brener)); experiment: Trypanosoma cruzi tyrosyl tRNA synthetase (TcYRS) SOP; type: functional; conditions: 30 µM
[11] = molecular target: Chromo domain-containing protein 1 (Saccharomyces cerevisiae (strain ATCC 204508 / S288c) (Baker's yeast)) (UniProt P32657); experiment: ScCHD-1 Enzyme Inhibition Assay; type: functional; conditions: 30 µM; further: in the data most compounds retested in dose-response had high values
Chain of Chromo domain-containing protein 1 (Saccharomyces cerevisiae (strain ATCC 204508 / S288c) (Baker's yeast)) (P32657 whole entry, the tested form may be a part): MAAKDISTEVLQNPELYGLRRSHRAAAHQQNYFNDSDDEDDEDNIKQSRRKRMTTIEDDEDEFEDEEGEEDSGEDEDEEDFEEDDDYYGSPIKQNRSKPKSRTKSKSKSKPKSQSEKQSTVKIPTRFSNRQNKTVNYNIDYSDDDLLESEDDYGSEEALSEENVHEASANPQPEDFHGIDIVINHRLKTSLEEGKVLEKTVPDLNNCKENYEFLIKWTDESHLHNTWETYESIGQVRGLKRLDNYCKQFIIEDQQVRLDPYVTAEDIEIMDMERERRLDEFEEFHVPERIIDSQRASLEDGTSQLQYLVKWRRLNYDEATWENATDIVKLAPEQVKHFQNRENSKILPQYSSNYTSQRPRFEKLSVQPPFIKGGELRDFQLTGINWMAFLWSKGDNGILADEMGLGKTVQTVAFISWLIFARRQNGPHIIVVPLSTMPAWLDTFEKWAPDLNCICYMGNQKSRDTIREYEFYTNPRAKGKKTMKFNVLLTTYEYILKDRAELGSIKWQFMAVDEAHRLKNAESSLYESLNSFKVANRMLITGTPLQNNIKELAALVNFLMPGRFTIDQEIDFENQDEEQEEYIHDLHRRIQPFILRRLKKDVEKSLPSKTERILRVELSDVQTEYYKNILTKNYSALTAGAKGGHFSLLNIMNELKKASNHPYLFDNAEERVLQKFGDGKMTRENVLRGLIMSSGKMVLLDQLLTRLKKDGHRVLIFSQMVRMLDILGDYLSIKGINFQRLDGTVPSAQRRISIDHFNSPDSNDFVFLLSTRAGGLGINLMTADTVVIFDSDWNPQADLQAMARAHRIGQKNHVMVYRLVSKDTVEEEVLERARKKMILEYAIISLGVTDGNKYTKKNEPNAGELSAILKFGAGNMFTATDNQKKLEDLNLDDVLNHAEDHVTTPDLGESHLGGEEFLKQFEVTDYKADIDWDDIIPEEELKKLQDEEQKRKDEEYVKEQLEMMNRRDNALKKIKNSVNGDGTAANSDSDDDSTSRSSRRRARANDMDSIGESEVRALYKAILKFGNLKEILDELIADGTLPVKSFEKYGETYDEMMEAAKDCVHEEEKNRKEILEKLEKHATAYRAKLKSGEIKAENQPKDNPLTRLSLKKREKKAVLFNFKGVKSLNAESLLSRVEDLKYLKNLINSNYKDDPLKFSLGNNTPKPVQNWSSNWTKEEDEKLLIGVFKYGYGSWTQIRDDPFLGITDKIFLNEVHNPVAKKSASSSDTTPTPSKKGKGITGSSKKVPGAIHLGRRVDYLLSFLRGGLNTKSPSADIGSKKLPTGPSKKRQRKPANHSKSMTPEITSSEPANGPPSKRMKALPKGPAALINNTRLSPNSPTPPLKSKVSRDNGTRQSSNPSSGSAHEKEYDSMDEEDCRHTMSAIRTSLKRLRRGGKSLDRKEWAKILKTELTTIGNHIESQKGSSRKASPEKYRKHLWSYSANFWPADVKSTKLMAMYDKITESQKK

| Structure (SMILES) | Percent Effect [1] | Percent Effect [2] | Percent Effect [3] | Percent Effect [4] | Percent Effect [5] | Percent Effect [6] | Percent Effect [7] | Percent Effect [8] | Percent Effect [9] | Percent Effect [10] | Percent Effect [11] |
| --- | --- | --- | --- | --- | --- | --- | --- | --- | --- | --- | --- |
| Cc1ccoc1C(=O)N1CC[C@H]2OCC[C@@]2(COCc2ccncc2)C1 | -0.155% | 15.6% | 3.21% | 3.48% | 2.07% | 7.1% | 17.2% | 23.7% | 7.41% | 16.7% | -9.72% |
| O=C(c1ccc(Br)o1)N1CCCC(n2cncn2)C1 (stereo unspecified) | -5.45% | -1.39% | 0.96% | -6.28% | -3.6% | -2.21% | 4.04% | 7.55% | 0% | 2.56% | 1.43% |
| CC(C)(C)n1cc(C(=O)N2CCCN(Cc3cccs3)CC2)cn1 | -1.01% | 5.26% | 3.41% | 2.97% | -3.57% | 3.45% | 9.19% | 14.5% | 1.47% | 9.76% | -2.3% |
| Cc1nnc2n1CCN(C(=O)c1cc(Cl)c[nH]1)C2 | -3.51% | -15.8% | 7.83% | 10.9% | 0.376% | 1.92% | 2.84% | -3.3% | 0.49% | -4.88% | 3.54% |
| COCC(=O)NC1CC2(CCN(Cc3ccco3)CC2)c2ccccc21 (stereo unspecified) | -1.45% | 2.7% | -1.83% | 3.44% | -7.92% | 2.23% | 24.2% | 4.53% | 2.16% | 5.13% | -3.97% |
| Cc1nc(CN2CCc3nn(C(C)C)c(=O)cc3C2)oc1C | -3.86% | -2.63% | -91.7% | 5.18% | -3.83% | 6.83% | 10.4% | -4.72% | -3.45% | -8.64% | 2.02% |
| COc1ccc(C2CCCN2S(=O)(=O)N(C)CC(C)C)cc1 (stereo unspecified) | -1.74% | -6.94% | 6.36% | -0.345% | -2.62% | -3.97% | 5.61% | -1.6% | -5.26% | -10.3% | -2.11% |
| O=c1cc(CN2CCCC(CCc3c(F)cccc3F)C2)[nH]c(=O)[nH]1 (stereo unspecified) | 1.76% | 10.8% | -7.22% | 1.61% | 4.25% | 14.3% | 16.7% | 25% | 10.1% | 19.5% | -4.32% |
| CCn1c(C2CCCN(Cc3nccn3CCOC)C2)nn(C)c1=O (stereo unspecified) | -0.824% | 8.11% | -5.71% | 28.2% | 3.03% | 32.5% | 3.69% | -44.6% | 9.68% | 18.5% | -6.18% |
| Cn1cc(CN2CCC3(C2)CN(Cc2ccsc2)C3)cn1 | -5.1% | 2.6% | -2.26% | 5.86% | 3.64% | 1.38% | 10.5% | -4.61% | 3.23% | 8.64% | 1.08% |
| CC(C)OCC(=O)N1CCCN(Cc2ccc(C#N)cc2)CC1 | -2.63% | 13.2% | 4.09% | 11.3% | 0.94% | 2.68% | 10.2% | -2.84% | 8.33% | 17.1% | -8.3% |
| CC(=O)N1CCN(Cc2csc(-c3cnn(C)c3)n2)CC1 | -5.28% | 7.89% | -1.26% | 6.08% | 9.21% | -1.53% | 2.17% | 3.43% | 4.41% | 9.76% | -7.33% |
| Cc1nc(CCCNC(=O)C2CC(=O)N(C(C)(C)C)C2)sc1C (stereo unspecified) | -3.07% | 5.48% | -0.283% | 4.12% | -3.57% | -2% | 7.79% | 12.9% | 5.21% | 13.6% | -5.51% |
| Cc1nc(C)n(C2CCCN(C(=O)COCc3ccccc3)C2)n1 (stereo unspecified) | -0.388% | 0% | 25.2% | 9.37% | 2.25% | 1.78% | -4.22% | 4.38% | 3.88% | 12.2% | -7.13% |
| Cc1nn(C)c(C)c1CC(=O)N1CCCC(n2cccn2)C1 (stereo unspecified) | -2.93% | -5.26% | -2.25% | -1.17% | 6.26% | -5.4% | 2.12% | -14.2% | 3.45% | 3.7% | 0.321% |
| Cc1noc(C)c1CNC(=O)N1CCC(C(O)c2ccccc2)CC1 (stereo unspecified) | -4.23% | 11% | -3.81% | 6.33% | 7.54% | -4.79% | -1.8% | 11.9% | 2.08% | 13.6% | -3.08% |
